Compounds without any hit were thinned out: in the full panel of roughly 83,000, 20% have a hit.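 Plates (96-well) were seeded with cells, treated with compound at one concentration, and incubated for 48 hours before percent growth was determined.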 A number with no mark means an inactive call. Calls of active or inactive are those of the source. Rule for the calls: active = growth percent below 10; inactive = the rest.
Assays:
Test in all cases: NCI-60 one-dose screen, 48 h (100 = growth as untreated, 0 = no growth, -100 = all killed)
Conditions in all cases: 10 µM unless noted
DU-145 prostate = test system: DU-145 prostate
K-562 leukemia = test system: K-562 leukemia
MALME-3M melanoma = test system: MALME-3M melanoma
MDA-MB-231 breast = test system: MDA-MB-231 breast
RXF 393 renal = test system: RXF 393 renal
SF-268 CNS = test system: SF-268 CNS
SF-295 CNS = test system: SF-295 CNS
SF-539 CNS = test system: SF-539 CNS
UACC-257 melanoma = test system: UACC-257 melanoma
M14 melanoma = test system: M14 melanoma

Structure (SMILES) | growth (DU-145 prostate) | growth (K-562 leukemia) | growth (MALME-3M melanoma) | growth (MDA-MB-231 breast) | growth (RXF 393 renal) | growth (SF-268 CNS) | growth (SF-295 CNS) | growth (SF-539 CNS) | growth (UACC-257 melanoma) | growth (M14 melanoma)
CCOC(=O)/C(C#N)=C1/NNC(=Nc2cccnc2)S1 | 105% | 99.8% | 105% | 98.8% | 110% | 100% | 98.9% | 102% | 78.3% | 95.9%
CC(=O)O[C@H]1Cc2c([nH]c3ccccc23)[C@@H](c2ccc(Cl)cc2)N1C(=O)CCNC(C)(C)C | 65.2% | 8.71% (active) | -37.8% (active) | -26% (active) | 39.6% | 61.3% | 68.3% | 40.1% | 65.1% | -0.737% (active)
[O-][n+]1c(Cl)cc(Cl)c2ccccc21 | 113% | 85.2% | 107% | 100% | 153% | 96.7% | 103% | 125% | 102% | 100%
COc1ccc(CCn2cncc2-c2c[nH]c3ccccc23)cc1 | 102% | 87% | 90.8% | 74.5% | 87.8% | 80.9% | 74.1% | 93.4% | 102% | 92.6%
Fc1ccc2c(-c3cncn3CCc3ccccc3)c[nH]c2c1 | 104% | 74.6% | 91.4% | 87.8% | 79.6% | 83.9% | 83.5% | 94.6% | 94.6% | 90.8%
N#CC1=C(/N=C/c2ccccc2)Oc2c(ccc3ccccc23)C1c1ccc([N+](=O)[O-])cc1 (stereo not given) | 96% | 90.7% | 96.6% | 72.7% | 98.2% | 89.2% | 98.5% | 95.1% | 97.1% | 102%
COc1cc(CC(=O)c2ccc(O)c(OC)c2)ccc1O | 108% | 89.1% | 107% | 88.6% | 102% | 102% | 98.9% | 103% | 80.1% | 102%
COc1cc(C2=C(c3cn(C)c4ccccc34)COC2=O)cc(OC)c1OC | 19.9% | 6.17% (active) | 44.5% | 22.5% | -21% (active) | 25.8% | -5.22% (active) | -19.7% (active) | 67.4% | -13.9% (active)
CCC(=O)Oc1ccc(/C(=C(\C)c2ccccc2)c2ccc(OCCN3CCCCC3)cc2)cc1 | 91.5% | 17.1% | 79% | 91.1% | 73.9% | 80.3% | 86.5% | 62.2% | 72.1% | 72.3%
N#Cc1c(NC(=O)NCc2ccccc2)sc2c1CCCCC2 | 3.54% (active) | 12.7% | 44.7% | 10.7% | -3.29% (active) | 41% | 19.9% | -5.27% (active) | 61.6% | 10.9%
CCCCCN1C=C/C(=C\C(=O)N(C)c2ccc(OC(F)(F)F)cc2)c2ccccc21 | 110% | 90.3% | 95.3% | 97.7% | 107% | 100% | 93% | 103% | 93.8% | 102%
CC1(C)CC(=O)C2=C(C1)N(c1ccc(F)cc1F)C(N)=C(C#N)C2c1cc(Br)ccc1F (stereo not given) | 95.4% | 87.6% | 99% | 96.4% | 103% | 103% | 105% | 87.8% | 101% | 85.1%
COc1ccc(/C=C2\Oc3cc(OCCCN4CCCCC4)ccc3C2=O)cc1OC | 95.9% | -22.8% (active) | 104% | 78.6% | 74.4% | 86.5% | 102% | 91.5% | 102% | 98.7%
Cc1ccc(-c2[nH][nH]c(=O)c2-c2nc3ccccc3s2)cc1 | 111% | 100% | 96.5% | 99.1% | 101% | 103% | 101% | 100% | 104% | 98.1%
C=C1C(=O)O[C@H]2[C@H]1CC/C(COC(=O)NCCc1c[nH]c3ccc(OC)cc13)=C\CC[C@@]1(C)O[C@@H]21 | 10.6% | 3.56% (active) | -37.2% (active) | 39.1% | -81.7% (active) | 60.1% | 86.2% | -24.7% (active) | 30.6% | 14.1%
C#CCNC(=O)[C@H](Cc1ccccc1)NC(=O)[C@]12CC[C@@H](C(=C)C)[C@@H]1[C@H]1CC[C@@H]3[C@@]4(C)CCC(=O)C(C)(C)[C@@H]4CC[C@@]3(C)[C@]1(C)CC2 | 91.6% | 31.8% | 88.8% | 79.1% | 82.9% | 74.3% | 73.4% | 99.9% | 59.4% | 81.7%
c1ccc2c(-c3c[nH]c4ccccc34)c3c(cc2c1)[nH]c1ccccc13 | 93.7% | 25.1% | 78.9% | 71.6% | 33.5% | 66.7% | 85.4% | 59% | 77.6% | 39.2%
COc1ccc(C(=O)c2cc(C)c(OC)c(C)c2)c(OC)c1OC(=O)C(Cl)Cl | 4.39% (active) | 8.43% (active) | 58.9% | 18.8% | 38.7% | 25% | 14.5% | -16% (active) | 48.1% | -9.89% (active)
C=C1C(=O)O[C@H]2[C@H]1CC/C(COC(=O)NCc1c[nH]c3ccc(F)cc13)=C\CC[C@@]1(C)O[C@@H]21 | -62.9% (active) | 1.89% (active) | -68.8% (active) | -57.5% (active) | -88.5% (active) | 36% | 61.2% | -52.6% (active) | 14.3% | -50.8% (active)
COc1cc2c(cc1OC)C(=O)/C(=C/c1cc(C)c(O)c(C)c1)S2 | 25.3% | 12% | 71.7% | 56.9% | -6.02% (active) | 72.9% | 18.4% | -3.74% (active) | 70.7% | 19.1%
CN[C@@H](C)C(=O)N[C@H]1CCS[C@H]2CC(C)(C)[C@@H](C(=O)N[C@H]3c4ccccc4C[C@H]3OCC#CC#CCO[C@@H]3Cc4ccccc4[C@@H]3NC(=O)[C@H]3N4C(=O)[C@@H](NC(=O)[C@H](C)NC)CCS[C@H]4CC3(C)C)N2C1=O | 101% | 100% | -42.8% (active) | -51.2% (active) | 2.22% (active) | 124% | 86.8% | -43.6% (active) | 101% | 103%
Nc1n[nH]c2cccc(C#Cc3cccc(C(=O)Nc4cccc(C(F)(F)F)c4)c3)c12 | 74.9% | 8.36% (active) | 10.4% | 53.6% | 65.9% | 56.4% | 81.6% | 39% | 73.2% | 39.2%
N#C/C(=C\c1ccc([N+](=O)[O-])s1)c1nc2cc(Br)ccc2s1 | 25.9% | -5.1% (active) | -81.3% (active) | -56.1% (active) | -17.1% (active) | 6.29% (active) | 65.7% | -71% (active) | 5.39% (active) | -81.9% (active)
COc1ccc2nc(-c3ccc(-c4noc(-c5cc(OC)c(OC)c(OC)c5)n4)cc3)[nH]c2c1 | 57.4% | 14.7% | -33% (active) | 41.4% | 58.2% | 50.5% | 83.3% | -24.4% (active) | 102% | 63%
CC(=O)Nc1cccc(-c2ccc3c(c2)NC(=O)/C3=C\c2ccc[nH]2)c1 | 57.4% | 12.3% | 71.7% | 34.9% | 54.3% | 67.5% | 32.6% | 28.1% | 73.2% | 39.1%
CC(=O)Nc1ccc(-n2cnc3cc(-c4ccc(OCCN5CCCCC5)cc4)ccc32)cc1 | 89.3% | 1.57% (active) | 77.5% | 76.1% | 80.4% | 84.1% | 96.7% | 14.4% | 108% | 47.1%

Reference: PubChem BioAssay (NCI)
